Bioassay records deposited in PubChem BioAssay by several laboratories.
Platelet DG rel = modulates dense granule release in human platelets. human platelet-rich plasma, SFLLRN dense granule ATP release, luminescence. inhibition, %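 (compounds screened at 7.5 µM in platelet-rich plasma)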. 300,000 tested, 0.22% active;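 active = mean replicate score, as percent of positive control, at or above 50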
TWEAK Fn14 block = TWEAK-Fn14 signaling inhibition; TWEAK-stimulated Fn14 reporter cells, luciferase luminescence, 8 h; inhibition, % at 10 µM; 360,000 tested, 2% active; in the data active = inhibition above about 50%
TROY NFkB inh = blocks TROY-dependent signaling in reporter cells; Q293 LMP1-TROYcd NF-kB luciferase reporter, 4 h; inhibition, % at 10 µM; 360,000 tested, 0.98% active; AID 1347056;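 active = compounds whose plate-normalised and pattern-corrected inhibition of the luciferase reporter signal at the single screening dose is 50% or more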
C8 TRAIL sens = caspase-8 TRAIL sensitization; NB7+C8 cells + TRAIL, ATPlite viability luminescence; inhibition (viability loss, TRAIL sensitization), % at 10 µM; 360,000 tested, 1% active;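 active = compounds causing at least 50% loss of cell viability in the single-dose screen, relative to plate controls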
HSP90 refold inh = HSP90 refolding inhibition in rabbit reticulocyte lysate; luciferase refolding luminescence, 3 h; 290,000 tested, 0.91% active; AID 1789; inhibition, % at 5.6 µM;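 active = inhibition above the screen-wide mean plus 3 SD, computed separately per campaign, cut at about 16% in these data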;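 also: 0% = DMSO wells and 100% = 60 µM geldanamycin wells; inhibitors lower the luminescence because luciferase stays unfolded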
PPC-1+TRAIL kill = PPC-1 cancer cell killing with TRAIL present; PPC-1 cells + TRAIL, ATPLite viability luminescence; cell killing (% activity), % at 4 µM or 5 µM; 220,000 tested, 0.41% active;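 active = cell killing above 50% in the first pass at 4 µM, then a duplicate retest at 5 µM averaging 50% or more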;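 also: plate controls were cells with TRAIL plus DMSO for no effect and medium-only wells lacking cells for full effect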
* = called active by the depositor; / = no result shown; ! = not active in a repeat. In the library only some 3.5% were active in any assay of this set; here they are far more common.

SMILES	Platelet DG rel	TWEAK Fn14 block	TROY NFkB inh	C8 TRAIL sens	HSP90 refold inh	PPC-1+TRAIL kill
Cc1ccc2c(c1)N(C(=O)CCC(=O)NCCCN1CCC(Cc3ccccc3)CC1)CCO2	-1	5	-4	2	-2	/
O=C(Nc1nc2c(s1)CCCC2)c1ccc(Br)o1	18	37	-27	57*	16*	36
O=C1c2ccccc2C(=O)c2cc(N3CCCCC3)ccc21	/	101*	83*	86*	/	/
CCN(CC)c1nc(Oc2ccc(C(=O)OC)cc2)nc(N2CCOCC2)n1	-10	-7	17	8	-2	20
Cc1ccc(S(=O)(=O)N2CCN(C(=O)c3cc(C4CC4)nn3-c3ccccc3)CC2)cc1	/	13	9	5	/	/
CCCCCc1cc(=O)oc2c(C(CCN(CC)CC)c3cc(OC)c(OC)c(OC)c3)c(OC)cc(OC)c12 (stereo not given)	-12	-14	5	75*	/	13
COc1ccc(Cn2c(C)nc3c(c2=O)c2nc4ccccc4nc2n3Cc2ccco2)cc1	/	52*	9	11	/	/
O=C(NCc1cccnc1)c1csc([C@H]2C[C@H](O)[C@@H](CO)O2)n1	/	10	5	-5	/	/
CCNC(=S)N1CCN(c2ccc([N+](=O)[O-])cc2)CC1	-2	5	16	4	2	2
Nc1ncnc(SCc2c(F)cccc2Cl)n1	11	32	4	16	-1	4
O=C(Cn1ncc(Cl)c(Cl)c1=O)N1CCc2ccccc21	2	101*	13	96*	1	31
CCCC(C(=O)NC(C)(C)C)N(C(=O)c1snc(C(N)=O)c1N)c1ccc2c(c1)OCCO2 (stereo not given)	4	86*	82*	-3	1	/
CCn1cc([N+](=O)[O-])c(C(=O)Nc2ccn(Cc3ccccc3F)n2)n1	5	-13	6	-6	2	1
CC(C)CC(=O)/C=C/n1c(=S)oc2ccccc21	-2	99*	15	-6	0	18
O=C(Nc1ccccc1C(F)(F)F)N1CCCCCC1	-3	-5	9	-9	2	40
O=C(NNc1ccccc1[N+](=O)[O-])Nc1ccc(Cl)c(Cl)c1	-24	39	55*	13	-2	32
CSc1nc2c(cc1C#N)CCC2	-2	22	-1	-2	-2	10
CCOC(=O)c1oc2ccccc2c1CSc1nnc(-c2ccco2)o1	1	59*	2	-6	-4	23
O=C(CCCC(=O)N(c1ccc2c(c1)OCCO2)C(C(=O)NC1CCCCC1)c1ccc(Cl)cc1)Nc1ccccn1 (stereo not given)	3	63*	3	-5	0	16
Cc1ccc(/C=C/C(=O)c2ccccc(=O)c2O)c(C)c1	13	87*	73*	25	9	15
COCCCn1c(C(=O)Nc2ccc3c(c2)OCO3)cc2c(=O)n3cccc(C)c3nc21	/	-64	-14	54*	/	/
CC1=CC(C)(C)[N+](C)(C)c2ccc(C)cc21	-5	-15	1	-2	-2	11
Cc1ccc(S(=O)(=O)N2CCOc3ccccc32)c(C)c1NS(C)(=O)=O	-1	95*	3	2	1	/
CCc1nc(Nc2ccncc2)c2oc3ccccc3c2n1	1	-65	-15	16	2	7
CCOc1ccc(NC(=O)CCC(=O)NNS(=O)(=O)c2ccccc2[N+](=O)[O-])cc1	2	-15	-7	12	0	14
SMILES	Platelet DG rel	TWEAK Fn14 block	TROY NFkB inh	C8 TRAIL sens	HSP90 refold inh	PPC-1+TRAIL kill
c1ccc(-c2cc3c(N4CCN(c5ccccc5)CC4)ncnc3s2)cc1	0	42	27	-11	5	4
Cc1ccc(CN2CCN(Cc3ccc4cccc(F)c4n3)CC2CCO)cc1 (stereo not given)	1	3	9	-2	-3	/
CCOC(=O)c1c(C)[nH]c(C(=O)NNC(=O)c2ccccc2)c1C	-1	53*	-25	30	4	9
Cc1ccc2nc(Cl)c(/C=N/NC(=O)c3ccccc3O)cc2c1	-8	-10	52*	3	-1	9
O=C(COC(=O)CNS(=O)(=O)c1ccc(Br)cc1Cl)Nc1ccc(N2CCOCC2)cc1	-4	9	6	7	/	/
Cc1onc(-c2ccccc2)c1C(=O)OCC(=O)c1ccc(F)cc1	/	-9	-2	-7	/	/
